Hits are enriched below; roughly 21% of the tested compounds scored in any of these assays.
MRP reversal: reverses drug resistance mediated by MRP; H69AR cells + 2 uM doxorubicin, CellTiter-Glo, 72 h; differential viability (reversal), % at 10 µM; hit rate 0.04% among 85,000; AID 602;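 active means viability drop by adding the cancer drug above about 55%, with treated viability meeting a 40% cutoff, limit read from the data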;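 further: larger differential means the compound sensitizes cells more to doxorubicin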
CYP2C9 inh: human CYP2C9 inhibition. hit rate 20% among 96,000. CYP2C9 Supersomes, luciferin-H conversion, luminescence. inhibition, % at 5 µM. P11712. AID 777;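 active means blocking of liver enzyme CYP2C9 beyond about 50% at 5 µM, limit read from the data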
Target sequence (P11712 whole entry, looked up): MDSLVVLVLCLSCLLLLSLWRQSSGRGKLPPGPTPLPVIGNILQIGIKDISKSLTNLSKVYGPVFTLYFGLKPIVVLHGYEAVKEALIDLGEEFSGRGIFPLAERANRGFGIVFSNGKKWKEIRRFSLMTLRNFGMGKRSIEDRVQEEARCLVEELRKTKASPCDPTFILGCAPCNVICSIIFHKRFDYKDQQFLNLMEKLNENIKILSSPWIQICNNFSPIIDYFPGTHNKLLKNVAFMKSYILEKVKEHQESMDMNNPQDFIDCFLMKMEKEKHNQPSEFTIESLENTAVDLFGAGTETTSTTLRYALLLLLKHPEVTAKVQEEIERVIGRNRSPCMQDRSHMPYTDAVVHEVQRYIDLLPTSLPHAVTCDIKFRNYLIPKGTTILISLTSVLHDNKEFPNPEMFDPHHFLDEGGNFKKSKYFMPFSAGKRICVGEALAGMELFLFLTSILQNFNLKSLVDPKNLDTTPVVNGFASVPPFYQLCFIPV
CYP2C19 inh: inhibitors of human CYP2C19; P33261; CYP2C19 Supersomes, luciferin-H EGE luminescence, 30 min; inhibition, % at 5 µM; hit rate 21% among 96,000; AID 778;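 active means CYP2C19 inhibition above a set limit at 5 µM in the primary screen, cut at about 50% in these data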
MRP-1 activ: activates MRP-1; H69AR cells + doxorubicin, viability rescue, CellTiter-Glo; viability increase, % at 10 µM; hit rate 0.61% among 140,000; AID 799;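 active means viability gain under doxorubicin at or above a set limit, the compound median plus 3 SD, cut at about 4.7% in these data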;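 further: MRP-1 overexpressing cells given doxorubicin 25 µM after compound pretreatment; 18-22 h compound pretreatment then 72 h with doxorubicin before readout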
CYP2C9 act: increases human cytochrome P450 2C9 activity | AID 1024 | P11712 | recombinant CYP2C9, luciferin-H conversion, luminescence; stronger effect = higher value; factor 1 = untreated enzyme, 0 = blocked | hit rate 1.4% among 96,000 | activation factor at 5 µM;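 active means activation factor of 2 or more for CYP2C9 at a 5 µM dose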
CYP2C19 act: cytochrome P450 2C19 (human) activation. P33261. recombinant CYP2C19, luciferin-H EGE luminescence; stronger effect = higher value; 0 = fully inhibited enzyme, 1 = untreated enzyme. activation factor at 5 µM. 96,000 tested, under 10 active. AID 1025;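 active means activation factor of at least 2 at 5 µM in the primary screen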
A number is an active result; . = inactive; / = not tested or not shown.

SMILES	MRP reversal	CYP2C9 inh	CYP2C19 inh	MRP-1 activ	CYP2C9 act	CYP2C19 act
Cc1ccc(CNc2nc3ccccc3s2)s1	.	.	51	.	.	.
O=C1NCCCC1C(=O)N1CCN(C(=O)C2CCCNC2=O)CC1 (stereo not given)	.	.	.	/	.	.
CS(=O)(=O)n1nc(-c2ccc(Cl)cc2)nc1SCc1ccccc1	.	68.6	51.3	.	.	.
COc1ccc(-c2cc(-c3cccs3)c(C#N)c(SCC(=O)NCc3ccccc3)n2)cc1	.	53	.	.	.	.
O=C(CCC(=O)c1ccc(F)cc1)Nc1cccnc1	.	/	/	.	/	/
COC(=O)c1ccc(CN2C(=O)NC3(CCCCC3C)C2=O)o1 (stereo not given)	.	.	.	.	.	.
CCCCCCn1c(N2CCC(C)CC2)nc2c1c(=O)[nH]c(=O)n2C	.	.	.	.	.	.
CN(Cc1cn(C)c2ccccc12)C(=S)Nc1cc(F)cc(F)c1	/	/	/	.	/	/
Cc1cc(Nc2ccc(N3CCC(C)CC3)cc2)n2ncnc2n1	.	.	.	.	.	.
COc1cccc(C(=O)CSc2nnc(-c3cc(OC)cc(OC)c3)o2)c1	.	.	.	.	.	.
CCOC(=O)Cn1c(=O)c2c(nc(Br)n2Cc2ccc(Cl)cc2)n(C)c1=O	.	56.5	.	/	.	.
O=S(=O)(Nc1ncnc2sc3c(c12)CCC3)c1ccc(Cl)s1	.	81	.	.	.	.
CN1/C(=C\C(=S)NC(=O)c2ccc([N+](=O)[O-])cc2)C(C)(C)c2ccccc21	/	/	/	.	/	/
Cc1cccc(OC(C)C(=O)N(Cc2cccs2)C2CCS(=O)(=O)C2)c1C (stereo not given)	.	.	95.0	.	.	.
O=C1OCCC1Sc1nc2ccccc2c(=O)n1Cc1ccc(F)cc1 (stereo not given)	/	/	/	.	/	/
Cn1c(NC(=O)Cc2ccc(F)cc2)cc(=O)n(C)c1=O	.	.	.	.	.	.
COc1ccc(Cl)cc1N1C(=O)C2CCCN2C1c1cccc(F)c1 (stereo not given)	.	.	54	.	.	.
Cn1c(=O)c2c(-c3ccccc3)n(-c3ccccc3O)cc2n(C)c1=O	.	.	.	.	.	.
CCCCSc1nc(C)c(CC(=O)O)c(=O)[nH]1	.	.	.	.	.	.
Cn1c(=O)c2c(nc(CN3CCN(c4ccccc4)CC3)n2CCCc2ccccc2)n(C)c1=O	.	/	/	/	/	/
O=C(c1ccc(Cl)c(Cl)c1)c1cnc(Nc2ccccc2)s1	/	.	.	.	.	.
CCCCCOc1ccc(C(=O)NCC(=O)NCC(=O)OCC)cc1	.	.	.	.	.	.
COc1ccc(C)cc1-n1nnnc1SCC(=O)c1ccc2c(c1)OCCO2	.	.	.	.	.	.
CCn1c(CCNC(=O)c2cccs2)nnc1SCC(=O)NC1CCCCC1	.	.	.	.	.	.
C=CCn1nnnc1SCC(=O)Nc1ccccc1C(=O)OC	.	.	91	.	.	.
SMILES	MRP reversal	CYP2C9 inh	CYP2C19 inh	MRP-1 activ	CYP2C9 act	CYP2C19 act
O=S(=O)(Nc1ccc(N2CCOCC2)cc1)c1ccc(Cl)s1	/	100	100	.	.	.
C/C(N)=C(/C#N)C(=O)CSc1n[nH]c(-c2ccccc2Br)n1	.	.	97.0	.	.	.
O=C(CC(SCc1ccco1)c1ccc(O)cc1)c1cccs1 (stereo not given)	.	98	79	.	.	.
COc1cc2c(=O)nc3n(c2cc1OC)C(c1ccccc1)N=C(N)N3 (stereo not given)	.	.	.	.	.	.
CC1CC(C)CN(C(=O)COc2ccc(-c3nnco3)cc2)C1 (stereo not given)	.	.	50	.	.	.
CC1CCCN(C(C(=O)Nc2ccc3c(c2)OCO3)c2ccccc2)C1 (stereo not given)	.	82	80	.	.	.
COc1ccc(C/C(O)=C(\C#N)c2nc3ccccc3[nH]2)cc1OC	.	50	.	.	.	.
O=C(CSCC(=O)N1CCCCC1)OCC(=O)c1c[nH]c2ccccc12	.	.	69	.	.	.
COc1ccc(OC)c(NC(=O)c2ccc(NC(C)=O)cc2)c1	.	.	.	.	2.6	.
O=C(c1ccccc1)c1cc(-c2ccccc2)on1	.	.	51	.	.	.
O=C(N/N=C/c1ccc2c(c1)OCO2)c1cccs1	/	/	/	.	/	/
COc1ccc(/C=C2/N=C(SC3CCOC3=O)N(c3cccc(OC)c3)C2=O)cc1 (stereo not given)	/	/	/	5.2	/	/
CCOC(=O)C(Oc1ccc(=O)n(-c2ccccc2)n1)C(C)=O (stereo not given)	.	.	56	.	.	.
Cc1nc2ccccc2nc1CSc1nnc(N)s1	.	.	54	.	.	.
COC(=O)c1cccc(C(=O)Nc2ccc(C)cc2Br)n1	.	54	.	.	.	.
O=c1c2ccccc2[nH]c(=S)n1CC1CCCO1 (stereo not given)	.	/	/	/	/	/
Cc1[nH]n(-c2ccccc2)c(=O)c1C(C[N+](=O)[O-])c1ccccc1Cl (stereo not given)	/	92	88	.	.	.
Cc1c(C(=O)O)oc2c1/C(=N\O)CC(C)(C)C2	/	/	/	.	/	/
COc1ccc(N(CC(=O)NN=C2CCCCCCC2)S(=O)(=O)c2ccccc2)cc1	/	.	.	.	.	.
Cc1cccc(C(=O)NN(C)c2nc(-c3ccccc3)nnc2C(F)(F)F)c1	/	.	.	.	.	.
CSc1ccccc1NC(=O)CN(C)S(=O)(=O)c1ccc(F)cc1	.	.	.	.	3.6	.
COc1ccc(CCNC(=O)C2(C)CCC(=O)N2Cc2ccc3c(c2)OCO3)cc1OC (stereo not given)	/	.	53.7	.	.	.
CC(=O)c1cccc(NC(=O)CN2C(=O)COc3ccc(Cl)cc32)c1	.	62	.	.	.	.
CCOC(=O)c1nnn(-c2nonc2N)c1-c1ccc(OC)cc1	.	80.1	98.1	.	.	.
O=C(CCC(=O)N(CC(=O)NC1CCCCC1)c1ccc2c(c1)OCO2)Nc1ccccn1	.	.	.	.	.	.
SMILES	MRP reversal	CYP2C9 inh	CYP2C19 inh	MRP-1 activ	CYP2C9 act	CYP2C19 act
CCSc1nnc2c(n1)OC(c1ccc(C(=O)O)cc1)N(C(C)=O)c1ccccc1-2 (stereo not given)	.	.	.	.	.	.
Cc1nnsc1NC(=O)OCC(C)(C)C	.	.	.	.	.	.
Cc1nnc(NC(=O)CSc2nc3c(c(=O)n2CCc2ccccc2)SC(C)C3)s1 (stereo not given)	.	.	.	.	.	.
CC1CC(=O)c2cnc(Nc3cccc(C(F)(F)F)c3)nc2C1 (stereo not given)	/	.	53	.	.	.
COc1cccc(/C=N/n2cnnc2)c1OCc1ccccc1	.	.	.	.	.	.
CC(=O)Nc1cccc(N(C)S(C)(=O)=O)c1	.	.	.	.	.	.
Cc1nn(Cc2c(F)c(F)c(F)c(F)c2F)c(C)c1NC(=O)c1ccc(COc2ccc(Cl)cc2Cl)o1	/	/	/	.	/	/
Cc1ccc(N2C(=O)C(Cl)=C(NCc3ccccc3)C2=O)c(C)c1	.	53.1	51.4	.	.	.
O=C(CSc1cccc(C(F)(F)F)c1)Nc1ccc(Cl)cc1Cl	/	.	96	.	.	.
O=C1CN(C(=O)c2ccc(Br)o2)C(c2ccc(F)cc2)c2cc(F)ccc2N1 (stereo not given)	.	/	/	.	/	/
CCCCCn1c(N2CCN(c3cccc(Cl)c3)CC2)nc2c1c(=O)[nH]c(=O)n2C	.	96	82	.	.	.
COC(=O)CC(NS(=O)(=O)c1cccs1)c1cccc2ccccc12 (stereo not given)	/	.	100	.	.	.
CC(C)c1ccc(S(=O)(=O)N2CCN(CCC(=O)Nc3ccc(N(C)C)cc3)CC2)cc1	.	.	.	.	.	.
